From PubChem BioAssay
The source made the active and inactive calls.

Assays:
[1] = E. coli DRC41 culture turbidity changes, primary screen, E. coli filamentation inducer project, strain DRC41, OD650, 48 h (AID 1152);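 further: E. coli MC1000 strain DRC41 lacking acrAB efflux pump and sulA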; conditions: E. coli DRC41 (acrAB sulA), higher = more signal, called active from +8 up or from −8 down
[2] = small-molecule binders of probe aLefty1, primary screen, biochemical, small-molecule microarray, 635/667 nm fluorescence (AID 1153); conditions: higher = more signal;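 further: score merges spot fluorescence with signal-to-noise ratio from the scanned slide images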
[3] = PSAC antagonists in infected red cells, primary screen, cell-based, P. falciparum Indochina, OD700, 1 h (AID 1154); conditions: P. falciparum Indochina infected RBC osmotic lysis, higher = more signal, called active from +8 up or from −8 down
[4] = PSAC antagonists in infected red cells, primary screen, cell-based, P. falciparum Indochina, OD700, 2 h (AID 1155);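 further: lysis reports solute entry through the parasite surface anion channel PSAC; channel blockers reduce lysis of infected cells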; conditions: P. falciparum Indochina infected erythrocytes, osmotic lysis OD700; higher = more signal, called active from +8 up or from −8 down
[5] = osmotic lysis modulators in infected erythrocytes, primary screen, PSAC antagonist project, cell-based, P. falciparum Indochina, OD700, 3 h (AID 1156); conditions: higher = more signal, called active from +8 up or from −8 down
[6] = PSAC antagonists in infected red cells, primary screen, cell-based, P. falciparum Indochina, OD700, 18 h (AID 1157); conditions: P. falciparum Indochina infected erythrocytes, osmotic lysis OD700, 18 h; higher = more signal, called active from +8 up or from −8 down
[7] = modulators of S6 phosphorylation in cells, primary screen, cell-based, A549, cytoblot, luminescence, serum-stimulated (AID 1158); conditions: A549 phospho-S6 cytoblot, 5 h, higher = more signal;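 further: serum-stimulated A549 lung adenocarcinoma cells; signal is phosphorylated S6 detected by cytoblot immunostaining with HRP secondary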
[8] = target: NADPH oxidase 2 (Homo sapiens) (UniProt P04839); assay: NOX2-dependent H2O2 signal modulators, primary screen, NOX inhibitor project, cell-based, HEK293-NOX2, PMA-stimulated, Amplex Red fluorescence (AID 1159); conditions: 45 min, higher = more signal, called active from +8 up or from −8 down; further: test concentration not given here
[9] = target: NADPH oxidase 4 (Homo sapiens) (UniProt Q9NPH5); assay: NOX4-dependent H2O2 signal modulators, primary screen, NOX inhibitor project, cell-based, HEK293-NOX4, tetracycline-induced, Amplex Red fluorescence (AID 1160); conditions: 45 min, higher = more signal, called active from +8 up or from −8 down
[10] = target: NADPH oxidase 5 (Homo sapiens) (UniProt Q96PH1); assay: NOX5-dependent H2O2 signal modulators, primary screen, NOX inhibitor project, cell-based, HEK293-NOX5, Amplex Red fluorescence (AID 1161); conditions: HEK293-NOX5, ionomycin, 45 min, higher = more signal
[11] = A549 cell viability effects, profiling panel, calcein-AM fluorescence, 48 h, basal (AID 1162); conditions: higher = more signal; further: test concentration not given here
[12] = adipocyte viability effects, profiling panel, cell-based, 3T3-L1 adipocytes, calcein-AM fluorescence, 48 h, basal (AID 1163); conditions: 3T3-L1 adipocytes viability, higher = more signal; further: test concentration not given here
[13] = HepG2 cell viability effects, profiling panel, calcein-AM fluorescence, 48 h, basal (AID 1164); conditions: higher = more signal; further: test concentration not given here
[14] = MM1S cell viability effects, profiling panel, calcein-AM fluorescence, 48 h, basal (AID 1165); conditions: higher = more signal;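 further: viability of MM1S multiple myeloma cells under basal unstimulated conditions; test concentration not given here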
[15] = basal RPMI8226 viability, no added stimulus, profiling panel, cell-based, calcein-AM fluorescence, 48 h, PK04 Diversity Set (AID 1166); conditions: RPMI8226 myeloma viability, higher = more signal;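 further: cells grown under basal conditions without added stimulus; test concentration not given here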
[16] = basal HepG2 mitochondrial membrane potential changes, profiling panel, cell-based, JC-1 fluorescence, 24 h, 100 nL compound (AID 1167); conditions: higher = more signal; further: test concentration not given here
[17] = basal 3T3-L1 adipocyte mitochondrial potential changes, profiling panel, cell-based, JC-1 fluorescence, 3T3-L1 adipocytes, 24 h, 100 nL compound (AID 1168); conditions: JC-1 mitochondrial fluorescence, higher = more signal, called active from +8 up or from −8 down; further: test concentration not given here
[18] = basal RPMI8226 mitochondrial membrane potential changes, profiling panel, cell-based, JC-1 fluorescence, 24 h, 100 nL compound (AID 1169); conditions: RPMI8226 myeloma, JC-1 mitochondrial potential fluorescence, higher = more signal; further: test concentration not given here
[19] = basal MM1S mitochondrial membrane potential changes, profiling panel, cell-based, JC-1 fluorescence, 24 h, 100 nL compound (AID 1170); conditions: higher = more signal; further: test concentration not given here
[20] = A549 lung cancer cell viability effects, profiling panel, resazurin fluorescence, 24 h, PK04 Diversity Set (AID 1171); conditions: higher = more signal, called active from +8 up or from −8 down; further: test concentration not given here

NADPH oxidase 2 (Homo sapiens), sequence (P04839 whole entry, looked up): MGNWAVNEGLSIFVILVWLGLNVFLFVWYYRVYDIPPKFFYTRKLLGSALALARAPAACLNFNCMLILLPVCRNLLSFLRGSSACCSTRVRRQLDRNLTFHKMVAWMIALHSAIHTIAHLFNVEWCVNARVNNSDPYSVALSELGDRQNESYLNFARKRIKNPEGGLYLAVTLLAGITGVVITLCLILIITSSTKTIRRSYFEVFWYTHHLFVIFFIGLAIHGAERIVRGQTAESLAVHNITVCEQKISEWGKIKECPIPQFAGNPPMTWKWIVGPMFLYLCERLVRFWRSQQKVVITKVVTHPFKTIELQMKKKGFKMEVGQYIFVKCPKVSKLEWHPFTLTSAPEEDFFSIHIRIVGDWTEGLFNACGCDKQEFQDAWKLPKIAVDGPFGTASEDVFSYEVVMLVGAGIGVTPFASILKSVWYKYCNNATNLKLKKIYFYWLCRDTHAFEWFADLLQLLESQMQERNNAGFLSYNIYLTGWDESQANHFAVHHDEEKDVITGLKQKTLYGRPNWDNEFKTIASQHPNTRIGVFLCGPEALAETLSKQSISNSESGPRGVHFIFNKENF
NADPH oxidase 5 (Homo sapiens), sequence (Q96PH1 whole entry, looked up): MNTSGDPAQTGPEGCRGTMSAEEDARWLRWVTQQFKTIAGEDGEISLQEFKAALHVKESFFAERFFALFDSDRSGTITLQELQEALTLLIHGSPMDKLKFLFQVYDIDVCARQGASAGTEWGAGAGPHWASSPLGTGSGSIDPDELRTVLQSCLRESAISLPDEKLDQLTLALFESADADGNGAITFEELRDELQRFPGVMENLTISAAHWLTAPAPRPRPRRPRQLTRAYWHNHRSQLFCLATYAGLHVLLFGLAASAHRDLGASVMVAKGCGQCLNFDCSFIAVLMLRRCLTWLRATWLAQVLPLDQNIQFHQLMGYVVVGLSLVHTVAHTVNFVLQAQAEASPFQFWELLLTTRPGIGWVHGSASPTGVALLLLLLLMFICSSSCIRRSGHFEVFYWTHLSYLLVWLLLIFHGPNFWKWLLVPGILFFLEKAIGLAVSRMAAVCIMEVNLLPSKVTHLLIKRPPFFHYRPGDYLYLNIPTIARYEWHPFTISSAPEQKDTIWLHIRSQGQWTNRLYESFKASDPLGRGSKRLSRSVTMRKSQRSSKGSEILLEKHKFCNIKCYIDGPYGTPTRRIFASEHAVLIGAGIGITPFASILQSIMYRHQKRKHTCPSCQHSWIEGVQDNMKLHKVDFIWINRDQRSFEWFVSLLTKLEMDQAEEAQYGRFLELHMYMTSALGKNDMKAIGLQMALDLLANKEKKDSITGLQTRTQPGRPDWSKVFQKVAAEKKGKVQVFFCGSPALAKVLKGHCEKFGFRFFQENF
NADPH oxidase 4 (Homo sapiens), sequence (Q9NPH5 whole entry, looked up): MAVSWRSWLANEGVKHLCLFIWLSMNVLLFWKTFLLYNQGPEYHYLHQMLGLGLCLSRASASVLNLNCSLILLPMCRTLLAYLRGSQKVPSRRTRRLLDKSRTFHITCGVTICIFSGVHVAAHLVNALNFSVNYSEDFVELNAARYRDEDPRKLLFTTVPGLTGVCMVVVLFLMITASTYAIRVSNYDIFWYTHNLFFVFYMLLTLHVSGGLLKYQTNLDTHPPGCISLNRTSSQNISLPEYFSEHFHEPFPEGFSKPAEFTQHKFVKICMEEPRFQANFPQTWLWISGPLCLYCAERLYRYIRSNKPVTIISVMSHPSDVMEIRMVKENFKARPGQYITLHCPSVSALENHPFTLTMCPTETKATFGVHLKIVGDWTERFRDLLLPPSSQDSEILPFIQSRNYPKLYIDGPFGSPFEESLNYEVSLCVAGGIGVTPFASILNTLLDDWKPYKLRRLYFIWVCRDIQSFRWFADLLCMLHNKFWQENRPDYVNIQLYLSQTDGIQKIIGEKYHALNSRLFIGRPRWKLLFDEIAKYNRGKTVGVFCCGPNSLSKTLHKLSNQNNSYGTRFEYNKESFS

SMILES | z-score [1] | composite z-score [2] | z-score [3] | z-score [4] | z-score [5] | z-score [6] | z-score [7] | z-score [8] | z-score [9] | z-score [10] | z-score [11] | z-score [12] | z-score [13] | z-score [14] | z-score [15] | z-score [16] | z-score [17] | z-score [18] | z-score [19] | z-score [20]
CCOC(=O)C[C@H]1[C@H](OC(=O)Cc2ccc3c(c2)OCO3)[C@@H](NC(=O)C2CCCCC2)c2cc(OCCCO)ccc2N1C(=O)Cc1ccc(OC)cc1 | 2.31 (inactive) | 0.405 | 5.77 (inactive) | -0.54 (inactive) | -1.21 (inactive) | -0.911 (inactive) | 1.97 | -0.00495 (inactive) | 1.07 (inactive) | 0.297 | 0.746 | 0.433 | 1.08 | 0.747 | 0.664 | 2.39 | 0.0143 (inactive) | -0.0561 | -0.784 | -0.247 (inactive)
COCC(=C=CC[C@H](O)c1ccc(OCCO)cc1)C[C@H](O)c1cc(Cl)cc(Cl)c1O | 1.37 (inactive) | 0.155 | 10.3 (active) | 2.44 (inactive) | -2.64 (inactive) | -0.162 (inactive) | 0.175 | -2.99 (inactive) | -1.12 (inactive) | -3.26 | -1.05 | 0.0622 | -0.616 | -2.31 | -0.638 | -0.0342 | 0.138 (inactive) | 0.04 | -1.42 | 0.799 (inactive)
Cc1cc(C)cc(N2C(=O)CS(=O)(=O)C2c2cccc([N+](=O)[O-])c2)c1 (stereo not given) | 0.469 (inactive) | 1.33 | 0.548 (inactive) | -0.385 (inactive) | 0.809 (inactive) | -1.48 (inactive) | 1.48 | 0.316 (inactive) | 0.227 (inactive) | 1.63 | 1.26 | 0.869 | 1.41 | 0.871 | 1.47 | 0.994 | 0.76 (inactive) | -0.327 | -0.744 | -0.913 (inactive)
COc1ccc(C#Cc2ccc3c(c2)[C@]2(C(=O)N3)[C@H](C(=O)NC[C@H](O)c3ccccc3)[C@H]3C(=O)O[C@H](c4ccccc4)[C@H](c4ccccc4)N3[C@@H]2c2ccc(OCCO)cc2)cc1 | -0.877 (inactive) | 0.0711 | 2.93 (inactive) | 1.97 (inactive) | -0.0845 (inactive) | 1.52 (inactive) | -0.321 | 1.4 (inactive) | -1.22 (inactive) | 0.636 | 0.415 | 1.17 | -0.425 | -1.82 | -1.07 | -1.51 | 2.53 (inactive) | -1.04 | -0.733 | -0.171 (inactive)
COc1cc(CO)ccc1OC(C)=O | 1.48 (inactive) | -0.157 | -0.92 (inactive) | -1.73 (inactive) | -0.798 (inactive) | -2.47 (inactive) | 1.03 | -4.55 (inactive) | -1.36 (inactive) | -0.667 | 0.653 | 0.584 | 1.04 | 1.12 | 1.19 | 0.302 | 0.791 (inactive) | 0.41 | 0.433 | -1.08 (inactive)
C=C[C@H](C)[C@@H](O)c1ccc(O)c2ccccc12 | 0.048 (inactive) | 0.169 | 1.01 (inactive) | 1.05 (inactive) | 0.0353 (inactive) | 1.02 (inactive) | -0.157 | -5.28 (inactive) | -1.05 (inactive) | 1.33 | -0.573 | -0.69 | -0.218 | -2.57 | -1.55 | -1.98 | -0.641 (inactive) | -0.94 | -1.29 | -0.292 (inactive)
C=CCNC(=O)[C@@H]1[C@H]2C(=O)O[C@H](c3ccccc3)[C@H](c3ccccc3)N2[C@H](c2ccccc2OCCO)[C@@]12C(=O)Nc1ccc(C#CC3=CCCCC3)cc12 | 1.51 (inactive) | 0.454 | 1.78 (inactive) | -0.144 (inactive) | -0.458 (inactive) | 0.0442 (inactive) | 2.36 | 0.646 (inactive) | -1.35 (inactive) | -4.4 | -1.77 | 1.98 | -2.85 | -3.09 | -3.42 | -1.79 | 2.32 (inactive) | -0.853 | -1.17 | -1.49 (inactive)
[N-]=[N+]=NCc1ccccc1C[C@]1(C(=O)NCC(O)CO)N=C(c2ccc(OCCCO)cc2)O[C@H]1c1ccccc1N=[N+]=[N-] (stereo not given in full) | 0.801 (inactive) | 0.12 | 31.1 (active) | 32.2 (active) | 2.92 (inactive) | 3.93 (inactive) | 0.828 | -0.689 (inactive) | -0.154 (inactive) | -1.77 | -0.13 | 1.27 | -0.35 | -1.09 | -1.11 | 0.0849 | 1.19 (inactive) | -0.893 | -0.384 | 0.0953 (inactive)
C=C(CCCC)C(=O)CC[C@H](OC(=O)c1cccnc1)c1cccc(OCCO)c1 | -0.03 (inactive) | -0.147 | 20.7 (active) | 4.33 (inactive) | 1.83 (inactive) | 1.19 (inactive) | 0.0701 | -0.372 (inactive) | -0.417 (inactive) | -2.11 | 0.952 | 0.136 | 0.316 | -3.35 | -2.66 | 1.39 | 0.139 (inactive) | -0.726 | -0.592 | 0.358 (inactive)
